Screening data from PubChem BioAssay.
SARS PLP yeast = blocks SARS-CoV papain-like protease in a yeast assay | AID 485353 | S. cerevisiae expressing SARS-CoV PLpro, growth rescue | Potency, µM (series often up to 32.9 µM), inactives show at the top dose activity, positive = growth rescue, actives largely listed as activators | hit rate 0.19% among 330,000; calls by dose curve; further: potency means the concentration at half of the fitted maximal effect; 0% is about no effect; nearly all actives have a fitted effect of over 55% in size
AMA1 RON2 block = inhibitors of Plasmodium falciparum AMA1-RON2 interaction | Potency, µM (highest dose often 58.2 µM), for the others: top-dose activity change, negative = inhibition, usual class: inhibitors | AlphaScreen AMA1-biotinylated RON2 peptide binding | hit rate 0.2% among 360,000;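 further: potency means the concentration at half of the fitted maximal effect; 0% = vehicle wells and -100% = peptide control; nearly all actives have a fitted effect of over 45% in size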
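AMA1 (3D7) with his tag at 25 nM final met compounds first, then biotinylated RON2 peptide at 25 nM; detection used donor plus acceptor beads, 10 µg/mL apiece, read by AlphaScreen after 30 min at room temperature.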
Cycloheximide cs = affects cycloheximide protein synthesis inhibition readout, counter-screen; cell reporter, cycloheximide protein synthesis inhibition counterscreen; max response, %; hit rate 12% among 300,000; in the data active means max response mostly above about 13%, no sharp cut-off; inactive means mostly below about 14%; further: read at 38.3 µM for the half of the compounds with a filed dose; 0% is about no effect
Pf growth 48h = inhibits P. falciparum growth in the first generation, 48 h; P. falciparum luciferase growth in erythrocytes, 48 h; Potency, µM (doses to about 28.7 µM), for inactives: at the top dose activity change, negative = inhibition, most hits filed as inhibitors; hit rate 5.9% among 310,000; further: potency means the concentration at half of the fitted maximal effect; on the % scale 0 is the no-effect control and ±100 the full control effect
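Luminescence readout; reporter = integrated firefly luciferase in P. falciparum. RBC culture at 2% hematocrit, 0.1% parasitemia final, 37 C/5% CO2; decreased signal taken as growth inhibition.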
Shiga toxin inh = Shiga toxin inhibition; AID 2315; hit rate 9.2% among 290,000; inhibition, % at 38.7 µM; Vero cells, Shiga toxin protein synthesis inhibition reporter; in the data active means inhibition mostly above about 28%, no sharp cut-off; inactive means mostly below about 43%; further: 0% is about no effect
Pf growth 96h = P. falciparum growth inhibition at 96 hour, primary screen for plastid delayed-death inhibitors. Potency, µM (series often up to 28.7 µM), inactives show at the top dose activity change, negative = inhibition, hits mostly inhibitors. P. falciparum luciferase reporter growth, 96 h. hit rate 6.9% among 320,000. AID 504834; further: potency means the concentration at half of the fitted maximal effect; on the % scale 0 is the no-effect control and ±100 the full control effect
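P. falciparum expressing integrated firefly luciferase grown in erythrocytes (2% hematocrit, 0.05% parasitemia final) with compounds for 96 hours at 37 C, 5% CO2. Growth inhibition read as loss of luminescence after adding luciferase detection reagent.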
* = called active by the depositor; ? = inconclusive; nt = not tested or not shown; ! = repeats disagree; [ ] = dose if it differs, or a comment. Shown are actives, neighbours in structure and some others; about 19% of the full set was active somewhere. Unless noted, the call rests on the fitted dose curve; in most records, active means well fitted curve in the direction sought with a large enough effect; inconclusive means small, poorly fitted or top-dose-only effect, or another doubt; inactive means no such curve, though single readings can be large; an effect the other way counts as inactive or inconclusive.

SMILES | SARS PLP yeast | AMA1 RON2 block | Cycloheximide cs | Pf growth 48h | Shiga toxin inh | Pf growth 96h
O=C(c1ccc(Br)o1)N1CCN(c2ncccn2)CC1 | 5% | 9% | -1 | nt | -3 | ?
COc1ccc(C(=O)/C=C/C(=O)N(Cc2ccc3c(c2)OCO3)C(C(=O)NC2CCCCC2)c2ccncc2)c(O)c1 (stereo not given) | -41% | -20% | -2 | 5.2µM* | -3 | 15%
Cc1ccc(N=C2NC(=O)/C(=C/c3cccn3C)S2)cc1C | 0% | 5% | 32* | ? | 66* | 13µM*
CCCOc1ccc(/C=C/C(=O)N2CCN(c3ccccn3)CC2)cc1 | -1% | 8% | 8 | ? | -16 | -25%
COc1cccc(C(=O)C2CCCN(C(=O)CCc3scnc3C)C2)c1 (stereo not given) | 0% | -5% | 22* | -16% | 9 | ?
Cc1cccc(NC(=O)CSc2nncn2-c2ccccn2)c1 | 4% | 29% | 14 | 22% | 17 | 102%
CCn1cc(C(=O)NCCCOC)c(=O)c2cc(S(=O)(=O)N(C)C3CCCCC3)ccc21 | 1% | -7% | -6 | ? | -14 | -23%
O=C(CCN1CCc2ccccc2C(c2ccccc2)C1)c1ccc2c(c1)OCCO2 (stereo not given) | -26% | -14% | 19* | nt | 25 | -9%
Cc1ccc(OC(F)F)c(NC(=O)Nc2ccc3c(c2)OCO3)c1 | -2% | -8% | -4 | 19% | -10 | 13%
CC(CCc1ccccc1)NC(=O)c1ccccc1Cl (stereo not given) | 4% | 0% | 10 | ? | nt | 9.3µM*
CC1CC(C)CN(C(=O)CSc2ncnc3sccc23)C1 (stereo not given) | 5% | 1%[11.6 µM] | nt | -13% | nt | 69%
CC(=O)COc1ccc2c(c1C)O/C(=C\c1ccco1)C2=O | 5% | -13% | 82* | 69% | 127* | 58%
O=S(=O)(NCCSc1ccccc1)c1cccs1 | -1% | 4% | 0 | 22% | -6 | ?
O=C(C1CCCO1)N1CCN(c2ccccn2)CC1 (stereo not given) | 2% | 3% | -4 | 8% | 12 | 45%
O=C(Nc1cccnc1)c1cn(-c2ccccc2)nc1-c1cccs1 | -8% | -7% | 4 | 0.59µM* | 6 | 13%
COc1ccc(C[C@@](C)(N)C(=O)O)cc1OC | nt | nt | nt | -13%[12.8 µM] | nt | -19%[12.8 µM]
COc1ccc(C(=O)N2CCCC(Nc3ccc(F)cc3)C2)cc1F (stereo not given) | -6% | -4% | -2 | 24% | -8 | 10µM*
CC/C(=N\NC(=O)C1CCCC1)c1ccc(Br)cc1 | 14% | 14% | 16 | -22% | 24 | -9%
Cc1ccc2c(c1)nnn2C1CCN(CC(=O)Nc2ccccc2N2CCOCC2)CC1 | 1% | 0% | -2 | 2.1µM* | -5 | 37%
O=C(Nc1nc2ccccc2s1)C1c2ccccc2Oc2ccccc21 | -83% | -14% | -3 | 11% | -13 | 68%
CC(=O)c1ccc(NC(=O)NC2CC(=O)N(c3ccc4c(c3)OCCO4)C2)cc1 (stereo not given) | -3% | -4% | nt | ? | nt | ?
Cc1ccc2c(c1)N(C(=O)c1ccco1)C(C)(C)c1ssc(=S)c1-2 | 6% | 12µM* | -3 | nt | -13 | 5.2µM*
CC(=O)Nc1ccc(NC(=O)c2ccc(-c3ccnn3C)c3ccoc23)cc1 | nt | 0% | nt | nt | nt | nt
O=C(O)c1ccccc1N1C(=O)c2cccc3cccc(c23)C1=O | 0% | 14% | -2 | 15% | 15 | 8.3µM*
COc1cc2c(c(OC)c1OC)-c1c(cc(OC)c(OC)c1OC)C[C@H](C)[C@H](C)C2 | -3% | 1% | -5 | ? | 16 | ?
SMILES | SARS PLP yeast | AMA1 RON2 block | Cycloheximide cs | Pf growth 48h | Shiga toxin inh | Pf growth 96h
Cc1ccc(CNC(=O)COc2ccc(S(=O)(=O)N3CCOCC3)cc2)cc1 | -4% | -4% | nt | 12% | nt | ?
Clc1ccc(OCCSc2ncccn2)cc1 | -2% | 11% | 55* | 195% | 117* | ?
COc1cc2[nH]c(C(=O)N3CCN(c4ccc(F)cc4)CC3)cc2c(OC)c1OC | 1% | -1% | -4 | ? | 2 | -30%
O=C(Nc1nc2ccc(F)cc2s1)c1cccs1 | -12% | -7% | 50* | 352% | 126* | ?
COc1cccc2sc(Nc3nc(-c4ccncc4)cs3)nc12 | -5% | 1% | 11 | ? | 25 | -29%
Cc1ccc(C(=O)NC2CC3CCC(C2)N3Cc2ccco2)cc1 (stereo not given) | -3% | 6% | -4 | -20% | 2 | -4%
C/C(CC(=O)Nc1ccc(F)cc1F)=N\NC(=O)C(=O)N1CCCCC1 | -1% | nt | 40* | 26% | 65* | ?
CCCc1cc(C(=O)Nc2ccc(CC)cc2)no1 | -14% | 21% | 54* | 186% | 73* | ?
COc1cccc(C(=O)O/N=C(\C)c2cnccn2)c1 | 0% | 16% | 19* | 16% | 10 | ?
Cc1cccc(NC(=O)CSc2nnc(NC(=O)CN3CCCCC3)s2)c1 | 0% | nt | 1 | 10% | 13 | -9%
C[C@H]1CN([C@@H](C)CO)C(=O)CCCn2cc(nn2)CO[C@@H]1CN(C)S(C)(=O)=O | nt | 14% | nt | nt | nt | nt
C=CCNC(=O)C1CC1(c1ccccc1)c1ccccc1 (stereo not given) | 15% | -1% | 4 | 7% | 7 | 16%
CC(NC(=O)c1ccco1)c1nc(-c2ccc(C(C)(C)C)cc2)no1 (stereo not given) | -5% | -20% | 15 | -4% | 49* | ?
CCCC(=O)N1N=C(c2ccccc2)CC1c1cn(C)c2ccccc12 (stereo not given) | -41% | -30% | 27* | ? | 42 | ?
Cc1ccc(N(Cc2cc(=O)[nH]c3ccccc23)C(=O)CCl)c(C)c1 | -1% | 13% | 1 | 9.3µM* | -11 | 6.6µM*
Cc1ccc(-c2nc(C#N)c(N3CCCCC3)o2)cc1 | 4% | ? | 2 | nt | 22 | -20%
COc1ccc(OC)c(/C=N/N=C(\N)c2nonc2N)c1 | -2% | -5% | 38* | 40% | 59* | -4%
COc1ccccc1NC(=O)c1ccc(NC(=O)COC(=O)c2ccc(O)cc2)cc1 | -9% | 6% | nt | ? | nt | -22%
CC1CCN(c2ccc(C(=O)O)cc2N)CC1 | 4% | -12% | 25* | 35% | -14 | 3.3µM*
COc1cccc(NC(=O)c2cc3ccccc3oc2=O)c1 | 5% | -5% | 42* | 201% | nt | ?
Cc1ccnc(NC(=O)CNC(=O)c2ccc3ccccc3c2)c1 | nt | 14% | nt | 47% | nt | 48%
COC(=O)CCC(=O)N1CCCC(C(=O)c2cc(F)ccc2F)C1 (stereo not given) | 1% | -10% | 2 | 20% | -8 | 4%
CC1Cc2cc(S(=O)(=O)N3CCN(c4ccc(Cl)cc4)CC3)ccc2N1C(=O)C1CC1 (stereo not given) | 31% | -4% | -3 | ? | -4 | 15µM*
O=C(COC(=O)COc1ccc(Cl)cc1Br)NCc1cccs1 | -16% | 1% | 2 | 17% | -17 | 27%
